From PubChem
HepG2 viability = qHTS for Inhibitors of TGF-b: Cytotox Counterscreen; HepG2 CAGA-GFP viability, ATP luminescence, 18 h; Potency, µM (highest dose often 46.1 µM), for the others: top-dose activity change, negative = cytotoxicity, usual class: cytotoxic; actives 0.76% (n = 410,000)
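CellTiter-Glo luminescence gave cytotoxicity after 18 hours at 37 degrees C. The cells were HepG2 CAGA-GFP in 1% FBS DMEM, stimulated with 500 pg/mL TGF-beta after compound addition. %Activity was normalised to no-cell wells (complete cell-killing) and DMSO (no toxicity), and curves were fitted and classified.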
HT1080 IDH1KD tx = qHTS for induction of synthetic lethality in tumor cells producing 2HG: qHTS for the HT-1080-IDH1KD cell line; HT-1080 IDH1 knockdown viability, ATP luminescence, 48 h; Potency, µM (series often up to 46.1 µM), for the others: top-dose activity, negative = toxicity, actives largely listed as cytotoxic; actives 2% (n = 360,000); AID 686971, 2013;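 also: 0% = DMSO wells and -100% = cell-free medium wells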
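Cytotoxicity counter-line: IDH1KD HT-1080, 48 h, CellTiter-Glo. Curves classed by r2, magnitude and activity.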
ATXN viability = Viability Counterscreen for Primary qHTS for Inhibitors of ATXN expression | S2 cells (HEK-293 line with an ATXN2-luciferase reporter) viability, CellTiter-Fluor protease fluorescence, 24 h | Potency, µM (doses to about 56.7 µM), usual class: cytotoxic | actives 0.49% (n = 400,000); also: nearly all actives have a fitted effect of over 40% in size
TGFb inhibitor = qHTS for Inhibitors of TGF-b. HepG2 CAGA-GFP TGF-b/SMAD3 reporter, GFP fluorescence, 18 h; TGF-beta stimulated, 500 pg/mL final. Potency, µM (series often up to 46.1 µM), without a hit: at the top dose activity, negative = inhibition, actives largely listed as inhibitors. actives 1.2% (n = 410,000). AID 588855, 2011; also: % is scaled to controls: 0 for no effect and ±100 for the full control effect; nearly all actives have a fitted effect of over 65% in size
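Cell-based qHTS in HEPG2 carrying a CAGA-GFP Smad reporter; compounds added before 500 pg/mL final TGF-beta, 18 h incubation at 37 degrees C, GFP fluorescence quantified per cell by imaging cytometry.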
ATXN2 expr inh = Primary qHTS for Inhibitors of ATXN expression; HEK-293 ATXN2-luciferase reporter, luminescence, 24 h; actives 0.72% (n = 360,000); Potency, µM (doses to about 57 µM), inactives show at the top dose activity change, negative = inhibition, actives largely listed as inhibitors; also: % is scaled to controls: 0 for no effect and ±100 for the full control effect; nearly all actives have a fitted effect of over 55% in size
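qHTS (up to 57 uM final) was run with 24 h compound exposure of reporter cells at 37 °C. Each well was multiplexed: SteadyGlo luminescence measured ATXN2-luciferase expression after a fluorogenic Gly-Phe-AFC viability readout (25 uM final).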
HT1080-NT tox = qHTS for induction of synthetic lethality in tumor cells producing 2HG: qHTS for the HT-1080-NT fibrosarcoma cell line; AID 686970, 2013; actives 1.6% (n = 360,000); HT-1080-NT fibrosarcoma viability, CellTiter-Glo ATP luminescence, 48 h; Potency, µM (titrated, usually from 46.1 µM), for inactives: at the highest dose activity, negative = less viability, most hits filed as cytotoxic;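 also: NT is the 2HG producing partner of a matched IDH1 knockdown line; 0% = DMSO-treated cells and -100% = media-only wells without cells; nearly all actives have a fitted effect of over 55% in size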
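Luminescent CellTiter-Glo readout after 48 hours of compound exposure at 37 degrees C defined viability of HT-1080-NT cells. Activity was normalized to DMSO wells and cell-free media wells; concentration-response curves were fitted and assigned curve classes.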
Numbers without * were called inactive; i = inactive; ? = inconclusive; . = no result shown; ! = repeats disagree; [ ] = remark or other dose. The list is not random: actives were taken first. Their share in the collection is about 3.8%. Calls follow the shape of the dose curve; as a rule, active = well fitted curve in the direction sought with a large enough effect; inconclusive = small, poorly fitted or top-dose-only effect, or another doubt; inactive = no such curve, though single readings can be large; an effect the other way counts as inactive or inconclusive. Potency is read from the fitted curve at half-maximal effect.

SMILES | HepG2 viability | HT1080 IDH1KD tx | ATXN viability | TGFb inhibitor | ATXN2 expr inh | HT1080-NT tox
CCC1=Nc2cc(C(=O)N3CCCCC3)ccc2Sc2ccc(C)cc21 | -4.2% | 4.3% | 31.6µM* | -15.8% | ? | 21.7%
COc1cccc(/C=N/NC(=O)c2cc3c(OC)c(OC)ccc3[nH]2)c1OC | 11.7% | 6.51µM* | ? | 9.3% | . | ?
COC(=O)c1ccccc1-c1cc(C)cc2c1OC(CNC(=O)c1cc(C)n(C)n1)C2 (stereo unspecified) | . | . | i | . | . | .
Fc1cccc(NC(=S)NCc2ccc(Cl)cc2)c1 | 0.0% | 16.5% | i | -28.9% | -0.4% | 6.8%
Cc1cc(OC(C)C(=O)N2CCN(CCc3ccccn3)CC2)ccc1Cl (stereo unspecified) | 8.2% | . | i | -0.1% | 0.3% | .
Cc1ccc(-c2nc(N/N=C/c3cccnc3)c3ccccc3n2)cc1 | 14.1µM* | ? | i | ? | 70.9% | 11.2µM*
c1ccn2cc(-c3ccc4c(c3)OCCO4)nc2c1 | -82.1% | ? | i | -0.1% | . | ?
COc1ccc(OC)c(NC(=O)CSc2nccn2-c2cc(C)cc(C)c2)c1 | -32.3% | . | i | -22.7% | -9.0% | .
Nc1ccc(/C=C/C(=O)c2ccco2)cc1 | -15.0% | 1.3% | i | -1.3% | 16.3% | 12.0%
COc1ccc(/C(C)=N/Nc2ncc(Cl)cc2Cl)c(O)c1 | -36.1% | ? | i | -25.8% | -9.7% | 4.61µM*
CCCN(CCC)S(=O)(=O)c1ccc(Cl)c([N+](=O)[O-])c1 | -22.8% | 23.1µM* | 23.8µM* | ? | ? | ?
COCCNC(=O)CN1C(=O)COc2ccc(S(=O)(=O)N3CCOCC3)cc21 | 3.4% | . | i | ? | -26.8% | .
CCS(=O)(=O)Nc1cccc(C2=NN(C(=O)c3ccco3)C(c3ccco3)C2)c1 (stereo unspecified) | -21.2% | ? | ? | -4.8% | -15.5% | ?
O=C(O)Cc1cccc(-c2cc(CCCCCCc3ccc(O[C@H]4O[C@H](CO)[C@@H](O)[C@H](O)[C@@H]4O)c(-c4cccc(CC(=O)O)c4)c3)ccc2O[C@H]2O[C@H](CO)[C@@H](O)[C@H](O)[C@@H]2O)c1 | . | . | i[0.575 µM] | . | 5.2%[0.709 µM] | .
COCc1cc(C)nc2c1C(=O)NC(c1ccc(F)cc1)N2Cc1ccccc1 (stereo unspecified) | -2.5% | . | i | 4.1% | 5.4% | .
C#C[C@]1(O)CC[C@H]2[C@@H]3CCc4cc(O)ccc4[C@H]3CC[C@@]21C | -3.9% | 20.6µM* | ? | -13.0% | -9.0% | 9.2µM*
N#Cc1cc2cc3c(cc2nc1N1CCCCC1)OCCO3 | -27.4% | -2.3% | i | -6.2% | 33.3% | -0.5%
CC(C)c1nn(-c2c(Cl)cccc2Cl)c2nc(Cc3ccc(OCCO)cc3)[nH]c(=O)c12 | . | . | . | . | 0.0343µM* | .
CCCCCCCCCCOCC(O)CN (stereo unspecified) | . | . | 39.8µM* | . | 39.8µM* | .
CCCC(=O)Nc1nnc(SCc2cc(=O)n3ccccc3n2)s1 | 9.1% | . | . | -11.5% | . | .
CC(=O)Nc1ccc(S(=O)(=O)NC2(C(F)(F)F)NC(=O)N(CCc3ccc(F)cc3)C2=O)cc1 (stereo unspecified) | 12.7% | . | i | -4.4% | 0.5% | .
Cc1c(Cc2ccccc2)sc(NC(=O)/C=C/c2cccc3ccccc23)c1C(N)=O | -2.0% | 32.6µM* | i | -19.9% | -33.4% | 13µM*
Cc1cccc2cc(/C=N/NC(=O)c3ccccc3O)c(Cl)nc12 | -32.1% | -20.9% | ? | 10µM* | -22.5% | -0.1%
CO[C@H]1C=CO[C@@]2(C)Oc3c(C)c(O)c4c(O)c(c(C=NN5CCN(C)CC5)c(O)c4c3C2=O)NC(=O)C(C)=CC=C[C@H](C)[C@H](O)[C@@H](C)[C@@H](O)[C@@H](C)[C@H](OC(C)=O)[C@H]1C | . | . | . | . | 0.0%[18.9 µM] | .
Cc1cc(C)nc(-n2nc(C)c(Sc3ccc(F)cc3)c2N)n1 | -31.7% | 5.01µM* | ? | ? | 30.9% | 3.98µM*
